The values below come from ChEMBL document CHEMBL3988442, “University of Dundee, Small-Polar-MMV Screening Library” (2021).

In this experiment the target is T1, Aspartate--tRNA(Asp/Asn) ligase (Mycobacterium tuberculosis (strain ATCC 25618 / H37Rv)) (UniProt P9WFW3).
T1 sequence (whole entry): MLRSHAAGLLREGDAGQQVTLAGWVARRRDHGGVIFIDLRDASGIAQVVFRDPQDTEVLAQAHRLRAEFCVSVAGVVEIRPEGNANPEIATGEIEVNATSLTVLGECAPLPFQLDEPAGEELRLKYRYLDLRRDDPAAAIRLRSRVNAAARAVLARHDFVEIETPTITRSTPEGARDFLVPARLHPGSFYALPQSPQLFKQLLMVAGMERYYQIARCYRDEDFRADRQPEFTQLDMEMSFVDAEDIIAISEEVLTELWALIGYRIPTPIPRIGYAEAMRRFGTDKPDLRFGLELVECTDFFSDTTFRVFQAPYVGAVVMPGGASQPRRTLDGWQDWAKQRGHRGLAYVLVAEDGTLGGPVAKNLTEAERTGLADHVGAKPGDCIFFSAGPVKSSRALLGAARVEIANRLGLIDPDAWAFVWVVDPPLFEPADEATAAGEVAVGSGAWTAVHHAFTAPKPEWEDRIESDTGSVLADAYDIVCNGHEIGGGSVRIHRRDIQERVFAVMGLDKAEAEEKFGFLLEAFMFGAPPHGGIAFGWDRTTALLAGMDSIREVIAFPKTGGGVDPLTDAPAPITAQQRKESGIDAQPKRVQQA
Description: Assay for Asp RNA synthetase-1 from Mycobacterium tuberculosis. Type of experiment: functional. Also noted: scale not given: in the data most compounds retested in dose-response had high values. To be noted: 30 µM.
On to `CC(O)CN1CCN(C(=O)c2cccc(CC#N)c2)CC1` (stereo not given), for which the Percent Effect stood at 2.73%.

As to `O=c1oc(-c2ccc(F)cc2)nn1CN1CCN(C2CCCC2)CC1`, the Percent Effect turned out to be 0.546%. For `Cc1ccc(C2CCCCCN2Cc2cn(C)nc2C)cc1` (stereo not given) the value was -5.2%; for `Cc1ccc(OCC(=O)NS(=O)(=O)c2c(C)noc2C)cc1C`, -4.32%. For `CC(C)c1nccn1C1CCCN(C(=O)c2cnc[nH]2)C1` (stereo not given) the value was -0.983%.

Take `Cc1noc(Cl)c1CCC(=O)N1CCCCC1Cn1cccn1` (stereo not given): the Percent Effect amounted to 1.35%. As for `O=C1CCSCC(C(=O)N2CCOCC2)N1` (stereo not given), the Percent Effect was 1.64%. For the molecule `CCN1CCCC1CN(CCN(C)C)S(=O)(=O)c1ccc(C#N)cc1` (stereo not given), the Percent Effect is -3.16%. For `O=C(CCOc1ccc(Cl)cc1)N1CCN(c2cnccn2)CC1` the value was 0.879%. For `CCC(C)NC(=O)Cc1c(C)nc2c(c1C)c(=O)[nH]n2C` (stereo not given) the value was 5.44%; for `CC(C)Cc1cc(NC(=O)c2ccc(=O)[nH]n2)n(C)n1`, -2.97%. As to `NS(=O)(=O)c1ccc(NC(=O)CSc2ccc3c(c2)CCC3)cc1`, the Percent Effect was found to be 3.87%. Take `CC(C)c1nccn1-c1cccc(C2CCN(C)CC2)n1`: the Percent Effect is -1.47%.

Turning to `Cc1ccsc1[C@@H]1CCN(C(=O)CCC(=O)N2CCCCCC2)C[C@H]1O`, the Percent Effect was -0.418%. With `CCCOc1ccc(CNC2CCCc3c2cnn3CC)cc1OC` (stereo not given), the Percent Effect was -1.51%. With `CCc1ncc2c(n1)CN(C(=O)COC)C2`, the Percent Effect was determined as 2.9%. For `CS(=O)(=O)NCc1cc2n(n1)CCCN(Cc1cccc(C#N)c1)C2`, the Percent Effect was determined as 0.342%.

In the case of `O[C@H]1[C@H](n2cc(-c3ccccc3)nn2)c2ccccc2C12CCNCC2`, the Percent Effect was 6.77%. With `Cc1cc(C)n(C2CCCN(C(=O)c3cccc4[nH]ncc34)C2)n1` (stereo not given), the Percent Effect was 7.59%. As to `O=C(NCc1ccco1)[C@H]1C[C@@H]2CCN(c3ccncn3)C[C@@H]2O1`, the Percent Effect was -4.16%.

For the molecule `O=C([C@H]1C[C@H]2OCC[C@H]2N(C(=O)C2CCOCC2)C1)N1CCCCO1`, the Percent Effect came out at 0.757%. As for `CC(C)C(C)NC(=O)Nc1ccccc1CN1CCOCC1` (stereo not given), the Percent Effect was determined as 3.91%. In the case of `Cc1cccc(OCCC(=O)N(C)CCC#N)c1C`, the Percent Effect worked out at 0.839%. `CCc1nc(C)c(C(=O)NCCNc2ncccn2)s1`: the Percent Effect came out at 0.562%.

Take `Cc1nc(C)n(CC2CCCN2CCCc2ccccc2)n1` (stereo not given): the Percent Effect was 0.747%. For `COc1ccc(C)cc1CN1CCCC1c1noc(C2CC2)n1` (stereo not given), the Percent Effect is -4.34%. For `OCC1CCCN1c1cc(NCCNc2ccccn2)ncn1` (stereo not given) the value was 8.62%; for `CCc1cc(C(=O)N2CCCC2c2nc(C)c(F)c(O)n2)on1` (stereo not given), 2.22%; for `CN1CCOC(CNC(=O)Cc2ccccc2F)C1` (stereo not given), -1.99%. For `CCOc1ccccc1-c1noc(CN2CCCC(O)C2)n1` (stereo not given) the value was -5.33%; for `O=C(c1ccc[nH]1)N1CCn2cc(Cn3cncn3)nc2C1`, 1.43%. For `O=C(CSc1ccccc1Cl)NS(=O)(=O)c1ccc2c(c1)OCCO2` the value was -8.39%; for `Cc1ccc(NC(C)C(=O)NCc2cccs2)cc1C` (stereo not given), 3.13%. For the molecule `C[C@]1(O)CCN(Cc2cncs2)C[C@@H]1Oc1cccc(F)c1`, the Percent Effect was -1.46%.

In the case of `CCn1ccnc1CN1CCCN(C(=O)Cn2nc(C)cc2C)CC1`, the Percent Effect worked out at 3.14%. As for `CCc1ccc(C(=O)N2CCCC(n3cncn3)C2)o1` (stereo not given), the Percent Effect was 1.95%. For `COc1ccc(CN2CCCCC2CNC(=O)OC(C)(C)C)cc1F` (stereo not given) the value was -1.76%.

Take `CC(O)CN1CCN(C(=O)c2ccn(-c3cccc(Cl)c3)n2)CC1` (stereo not given): the Percent Effect is -5.25%.

On to `N#CCSCCCN1CCCN(C(=O)c2ccccc2)CC1`, for which the Percent Effect was -4.83%.

`CC(CN1CCOCC1)NC(=O)NCc1ccc(Cl)s1` (stereo not given): the Percent Effect was 2.25%.
